Sampled rows, rich in hits. Any-hit rate of the full collection: about 11%.
HPGD block: HPGD (human) dehydrogenase inhibition | purified HPGD, NADH fluorescence kinetic, PGE2 substrate | Potency, µM, for the others: at the top dose activity change, negative = inhibition, actives largely listed as inhibitors | 4.3% of 150,000 active | AID 894; further: potency means the concentration at half of the fitted maximal effect
Target sequence (P15428 whole entry, looked up): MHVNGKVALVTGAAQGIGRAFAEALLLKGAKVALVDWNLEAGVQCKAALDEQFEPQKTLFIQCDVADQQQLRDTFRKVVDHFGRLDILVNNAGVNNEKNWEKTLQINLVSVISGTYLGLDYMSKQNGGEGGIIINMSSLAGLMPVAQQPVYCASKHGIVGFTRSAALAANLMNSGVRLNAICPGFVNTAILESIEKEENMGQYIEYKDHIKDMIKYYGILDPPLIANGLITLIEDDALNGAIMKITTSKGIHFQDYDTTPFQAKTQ
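20 nM HPGD preincubated 15 min at room temperature with compound in 50 mM Tris-HCl pH 8, 0.01% Tween 20. Started with 1 mM NAD+ and 30 uM prostaglandin E2; NADH fluorescence (360/450 nm) read 5 times over 30-s intervals, last minus first.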
PNC assembly inh: inhibitors of perinucleolar compartment assembly. PC3M PTB-GFP, PNC prevalence imaging, 16 h; hits give low values. activity change (PNC), negative = inhibition, % at 10 µM. 3.1% of 140,000 active;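 active means readout at or below -70, meaning at least 70% loss of cells showing the perinucleolar compartment, a nuclear body marking cancer cells; inconclusive means readout between -30 and a set limit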;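 further: plate controls were DMSO wells for no effect and camptothecin positive control wells for full effect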
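Compounds are pinned in duplicate onto adhered PC3M cells stably expressing GFP-tagged PTB and incubated 16 h at 37 C. Cells are then fixed, nuclei stained with Hoechst, and PNC-positive cells counted.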
ALDH1A1 block: blocks purified human ALDH1A1 activity; P00352; Purified ALDH1A1, NADH fluorescence, propionaldehyde substrate; Potency, µM (doses to about 75.3 µM), without a hit: at the highest dose activity, negative = inhibition, actives largely listed as inhibitors; 7.3% of 220,000 active;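 further: potency means the concentration at half of the fitted maximal effect; plate controls were no enzyme wells and a reference inhibitor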
JMJD2E inh: blocks human JMJD2E demethylase activity; JMJD2E catalytic domain, FDH-coupled NADH fluorescence (FDH is formaldehyde dehydrogenase); Potency, µM (highest dose often 57.1 µM), for the others: top-dose activity change, negative = inhibition, most hits filed as inhibitors; 1.6% of 230,000 active;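 further: potency means the concentration at half of the fitted maximal effect; 0% = wells with enzyme and -100% = buffer wells without enzyme; nearly all actives have a fitted effect of over 50% in size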
Target sequence (B2RXH2 1-337 limits assumed): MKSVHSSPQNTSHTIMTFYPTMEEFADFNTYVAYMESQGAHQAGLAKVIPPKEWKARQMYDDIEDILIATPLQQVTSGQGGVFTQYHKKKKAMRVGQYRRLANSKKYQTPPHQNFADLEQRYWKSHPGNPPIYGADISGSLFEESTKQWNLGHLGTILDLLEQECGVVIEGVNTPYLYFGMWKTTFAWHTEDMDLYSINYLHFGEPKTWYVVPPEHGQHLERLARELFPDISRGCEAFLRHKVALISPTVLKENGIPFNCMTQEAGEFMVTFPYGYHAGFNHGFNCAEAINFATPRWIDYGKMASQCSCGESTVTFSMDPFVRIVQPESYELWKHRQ
* marks the source's active call; other numbers are inactive results; ? = inconclusive; . = no result shown; [ ] = remark or other dose. Unless noted, the call rests on the fitted dose curve; in most records, active means well fitted inhibition curve with a large enough effect (not every such curve was filed as active); inconclusive means small, poorly fitted or top-dose-only effect, or another doubt; inactive means no such curve, though single readings can be large or run the other way. Unless noted, on the % scale 0 is the no-effect control and ±100 the full control effect.

SMILES | HPGD block | PNC assembly inh | ALDH1A1 block | JMJD2E inh
CCOC(=O)C1CCCN(c2nc3ccccc3nc2C(C#N)C(=O)OCC)C1 (configuration not stated) | -7% | 4 | -1% | ?
N#Cc1c(/N=C/c2ccco2)sc2c1CCC2 | -7% | 38 | -5% | -5%
COc1ccccc1CN(C)C(=O)C1COc2ccccc2O1 (configuration not stated) | 7.1µM* | ? | -3% | -1%
O=C1N2CCCc3cccc(c32)C12Nc1ccccc1S2 (configuration not stated) | -17% | 10 | 14µM* | 3%
O=C(NC(=S)Nc1cc([N+](=O)[O-])ccc1Cl)c1ccccc1 | ? | 17 | 8.9µM* | 3%
COc1ccccc1CN1C(=O)C(=O)N(Cc2cccc(C)c2)C1=O | . | . | -6% | 9%
Cc1ccc(/C=C(\NC(=O)c2ccccc2)C(=O)OCc2ccccc2)cc1 | -6% | ? | -9% | 16%
O=C(N/N=C/C(Br)=C/c1ccccc1)c1cccs1 | . | . | -6% | -9%
CC(C)C(=O)N1CCN(c2ccc(NC(=O)c3cccs3)cc2)CC1 | -8% | -100* | 4% | 2%
CNS(=O)(=O)c1cccc(C(=O)OCC(=O)c2cc(C)n(-c3ccc4c(c3)OCO4)c2C)c1 | -25% | 20 | ? | -4%
CCCc1nc(SCC(=O)c2ccc(OC)cc2)c2ccccc2n1 | . | . | 10µM* | -9%
Cc1ccccc1OCC1CN(CN2CCOCC2)C(=O)O1 (configuration not stated) | -1% | -87* | 3% | 33%
CCOC(=O)c1c[nH]c2c(C(F)(F)F)cccc2c1=O | . | . | -8% | ?
O=C(NCCc1ccccc1)C1CCN(S(=O)(=O)c2cccs2)CC1 | -3% | ? | 10µM* | 0%
Cc1cc(C)c(-n2c(C)cc(/C=C3/NC(=O)NC3=O)c2C)c(C)c1 | -19% | 68 | 14µM* | ?
CCCn1c(SCC(=O)OCc2ccccc2)nc2c1c(=O)n(C)c(=O)n2C | -6% | 6 | 22µM* | 2%
O=C(c1cnccn1)N1CCC2(CC1)CCN(C(c1ccccc1)c1ccccc1)CC2 | -3% | . | -1% | .
O=C(Nc1ccccc1F)Nc1ccc([N+](=O)[O-])cc1Cl | . | . | -5% | 2%
Cc1cc(C(=O)NCC(c2ccco2)N(C)C)no1 (configuration not stated) | 3% | -93* | 1% | -9%
Cc1ccc(NC(=S)NNc2ncc(C(F)(F)F)cc2Cl)cc1 | -10% | ? | 10µM* | -10%
CC/C(=N/O)c1cnnc(SC)n1 | -15% | 17 | -7% | -4%
CNC(=S)N/N=C1\CC(c2ccccc2)Oc2ccccc21 (configuration not stated) | . | . | 4% | -3%
CCC(C)Sc1nc2ccccc2n1CC(=O)O (configuration not stated) | -6% | 2 | -6% | 0%
Cn1cnnc1SCC(=O)Nc1ccc(S(=O)(=O)N2CCCC2)cc1 | -1% | -23 | 3% | 2%
CC1(C)OC(=O)C(=NNc2ccccc2)C(=O)O1 | -23% | -8 | 16µM* | -4%
SMILES | HPGD block | PNC assembly inh | ALDH1A1 block | JMJD2E inh
CC(=O)c1ccc(Oc2ccc(C(C)=O)cc2)cc1 | ? | 137 | 9% | 2%
COc1ccc(C(=O)Nc2ccc(S(=O)(=O)N3CCCCC3C)cc2)c(OC)c1OC (configuration not stated) | ? | ? | 18µM* | ?
CN(C)c1ccc(-c2nc(NC3CCNCC3)c3ccccc3n2)cc1 | -14% | . | -5% | ?
CN(Cc1c(O)ccc2c1oc(=O)c1ccccc12)C1CCCCC1 | -9% | ? | ? | 25µM*
O=S(=O)(C/C(=C/CO)S(=O)(=O)c1ccccc1)c1ccccc1 | -5% | -95* | 13µM* | 3%
CS(=O)(=O)c1ccc2nc(NC(=O)Oc3ccccc3)sc2c1 | -21% | 10 | 3.2µM* | 1%
Cc1cc(O)ccc1Nc1nc2ccccc2nc1Nc1ccc(O)cc1C | -16% | 32 | 22µM* | 25µM*
CCOC(=O)C1CCN(c2c(N3CCN(Cc4ccccc4)CC3)c(=O)c2=O)CC1 | -24% | ? | ? | -1%
CC1(C)CN(c2cccc(Br)c2)C1=O | . | . | ? | 7%
Nc1ccc(C(=O)OCc2nc3ccccc3s2)cc1 | . | . | 10% | -4%
C[C@@H]1C(=O)OC2C[C@@]34[C@H]5C[C@@H](C(C)(C)C)[C@@]36C(O)C(=O)O[C@H]6O[C@@]4(C(=O)O5)[C@]21O (some centres not stated) | 4% | . | 0% | .
O=C(NCC1CCCO1)c1onc(CSc2ccccc2)c1C(=O)O (configuration not stated) | -9% | 97 | -5% | 8%
CC(C)NC(=S)Nc1c(N)[nH]c(=O)[nH]c1=O | . | . | -1% | 5%
Fc1cccc(CSc2nc3ncccc3[nH]2)c1 | 18µM* | 25 | ? | 3%
Cc1ccc(S(=O)(=O)N[C@H](C(=O)N2CCC3(O)CCCCC3C2)c2ccccc2)cc1 (some centres not stated) | 3% | -25 | ? | -1%
CCCCS(=O)(=O)c1sc2nc(C)cc(C)c2c1N | 2.8µM* | -26 | -4% | ?
N#Cc1cccc(NC(=O)N2CC[C@@]3(CCCN(C(=O)c4ccncc4)C3)C2)c1 | -10% | . | 18% | .
O=C(Nc1ccc(Oc2ccc(C(=O)O)c(C(=O)O)c2)cc1)c1cccs1 | . | . | 1% | -8%
Cc1ccc(S(=O)(=O)N2CCC(C(=O)OC(C)C(=O)NCc3ccc4c(c3)OCO4)CC2)cc1 (configuration not stated) | 18µM* | -25 | 0% | 3%
CC(=Nc1ccccc1)C1=C(O)COC1=O | -9% | 47 | 5.6µM* | 1%
CC(=O)n1cc([C@H]2C=C(C(=O)NCc3ccccc3)O[C@@H](OCc3ccc(CO)cc3)C2)c2ccccc21 | . | . | 16µM* | ?
CS(=O)(=O)N1CCC2(CCCN(Cc3cc(C(F)(F)F)cc(C(F)(F)F)c3)C2)CC1 | -13% | . | -12% | .
CCCCCCCCSc1nnc2[nH]c(=O)cc(N)n12 | . | . | 4% | 2%
CCOC(=O)c1c(/N=C/C2C(=O)CCCC2=O)sc(C)c1C | -7% | ? | ? | -10%
CCOC(=O)c1c(NC(=O)c2cc(-c3ccc(O)cc3)on2)sc(C(C)=O)c1C | 18µM* | 24 | 22µM* | 3%
SMILES | HPGD block | PNC assembly inh | ALDH1A1 block | JMJD2E inh
Cc1ccc(/C=C/C(=O)N2CCN(S(=O)(=O)c3ccc(C)c(C)c3)CC2)o1 | 22µM* | ? | 3.5µM* | ?
O=c1[nH]c(-c2ccccn2)nc2ccccc12 | . | ? | ? | -3%
CCc1nnc(NC(=O)CSc2nnc(-c3ccccc3O)n2CC)s1 | -4% | 33 | 1% | -1%
CC1CCN(C(=O)C2CCN(C(=O)c3cc4sccc4n3Cc3ccc(F)cc3)CC2)CC1 | -3% | 7 | 14µM* | -1%
O=C(Nc1cccnc1)c1ccc2nc(-c3ccccc3)c(-c3ccccc3)nc2c1 | . | . | 18µM* | ?
COc1cccc(C(=O)CSc2nc3ccccc3n2CC(=O)N(C(C)C)C(C)C)c1 | -8% | -100* | -2% | 1%
CCOc1ccc(Cn2c3ccc(OC)cc3c3nc4ccccc4nc32)cc1 | -15% | -89* | 5% | 13%
CNc1cc([N+](=O)[O-])ccc1N/C=C/C(=O)c1cccs1 | -17% | 51 | ? | -1%
COc1ccc(C=C2C(=O)c3ccccc3C2=O)cc1O | . | . | 0.89µM* | -25%

Source: PubChem BioAssay
